We go through 13 compounds from PubChem BioAssay AID1347170 (National Center for Advancing Translational Sciences (NCATS), 2019).

Inconclusive results are not listed. Entries that show only a call come without a potency. Active and inactive are the calls of the source. Calls come from the whole dose curve; as a rule, active = well fitted cell-killing curve with a large enough effect; inconclusive = small, poorly fitted or top-dose-only effect, or another doubt; inactive = flat fitted curve, though single readings scatter.

The assay can be described thus: Vero cells viability counterscreen for qRT-PCR qHTS assay of selected Zika virus inhibitors. To be noted: CellTiter-Glo ATP luminescence, 24 h; series mostly up to 41.8 µM. In a few lines:
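Vero cells in DMEM + 4% FBS were attached overnight, then treated with compounds for 24 h. Viability was measured by CellTiter-Glo ATP luminescence after 30 min at 37 °C.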
In general terms: A counterscreen serves to expose hits that act by an unwanted route or on another target.

As for `O=C(Nc1cc(C(F)(F)F)cc(C(F)(F)F)c1)c1cc(Cl)ccc1O`, the Potency result is “inactive”.
The value for `CC1(C)CCC(CN2CCN(c3ccc(C(=O)NS(=O)(=O)c4ccc(NCC5CCOCC5)c([N+](=O)[O-])c4)c(Oc4cnc5[nH]ccc5c4)c3)CC2)=C(c2ccc(Cl)cc2)C1` was 3.16 µM (active); that for `Cc1cccc(C)c1NS(=O)(=O)c1ccc(NS(=O)(=O)c2ccc3c(c2)OCCO3)cc1` was “inactive”; that for `N#CC(c1ccc(Cl)cc1)c1c(Cl)cc(-n2ncc(=O)[nH]c2=O)cc1Cl` (stereo not drawn) was “inactive”.
To `Oc1c(Cl)cc(Cl)c(Cl)c1Cc1c(O)c(Cl)cc(Cl)c1Cl` belongs 35.5 µM (active).
To `O=C(Nc1ccc([N+](=O)[O-])cc1Cl)c1cc(Cl)ccc1O` belongs “inactive”.
In the case of `O=C(O)c1cccc(-c2ccc(-c3cn(C(=O)N4CCCCC4Cc4ccccc4)nn3)cc2)c1` (stereo not drawn), the Potency entry is “inactive”.
For `O=S(=O)(O)c1ccc2cc(N=Nc3cc(S(=O)(=O)O)c4cccnc4c3O)ccc2c1`, the Potency entry was “inactive”.
To `Cc1ccc2[nH]c(=O)c(C3=NN(C(=O)CCC(=O)O)C(c4ccc(Br)cc4)C3)c(-c3ccccc3)c2c1` (stereo not drawn) belongs “inactive”; to `CC(C)(O)c1ccccc1CC[C@@H](SCC1(CC(=O)O)CC1)c1cccc(/C=C/c2ccc3ccc(Cl)cc3n2)c1`, “inactive”; to `N#CC(c1ccnc(OCc2ccc(CN3CCOCC3)cc2)n1)c1nc2ccccc2s1` (stereo not drawn), “inactive”.
With `Cc1ccn(-c2cc(Cl)ccc2[C@@H](Oc2cc(-c3ccc(C[C@H](N)C(=O)O)cc3)nc(N)n2)C(F)(F)F)n1`, the Potency result is “inactive”.
Take `O=C(O)Cc1cc(I)c(Oc2ccc(O)c(I)c2)c(I)c1`: the Potency entry is “inactive”.
